Experimental data from ChEMBL document CHEMBL3988442, “University of Dundee, Small-Polar-MMV Screening Library” (2021).
In all, about 48,000 compounds went through this assay and about 13,000 (27%) showed an effect of 50% or more. This is one part of the list.

test system: Wolbachia pipientis; assay: Anti-Wolbachia Cell-Based Screen; assay type: functional; set-up: scale not given: in the data most compounds retested in dose-response had high values; conditions: 5 µM

Point of comparison: `Cn1ccnc1-c1cccc(NC(=O)NCCCO)c1`, “Percent Effect” value -3.437%. Against it:
- CN(C(=O)c1cccnc1OCC(F)F)c1ccc2c(c1)CCO2 — lower, -7.463%
- Cc1c(-c2c(-c3ccccc3)ncn2[C@@H](C(=O)O)[C@H](C)O)cnn1C — lower, -13.76%
- COCc1ncn(Cc2nc(-c3ccc(OC)cc3F)oc2C)n1 — higher, -0.9498%
- Cc1ccc(N2CCC(NC(C)c3cccs3)CC2)nc1 (configuration not stated) — lower, -4.773%
- Cn1cc(-c2csc(N3CCSCC3)n2)cn1 — lower, -8.104%
- CS(=O)(=O)N1CCC(c2nnc(CN3CCCC3)n2C2CC2)CC1 — lower, -12.66%
- CN(Cc1cc(C[C@@H]2C[C@H](N)C2(C)C)no1)c1ccccc1 — higher, 4.71%
- O=C(O)C(F)(F)F.O=C(c1cnc2ccccc2c1)N1CCC2(CCN2c2ncccn2)C1 (configuration not stated) — higher, 69.16%
- COCC1CC2(CCN(C(=O)c3cnc4ccccc4c3)CC2)CO1.O=C(O)C(F)(F)F (configuration not stated) — higher, 5.909%
- O=C(O)C(F)(F)F.O=C(O)C(F)(F)F.O=C(c1c[nH]cn1)N1CCC(F)(F)C2(CCN(c3ccccn3)C2)C1 (configuration not stated) — higher, 6.098%
- O=C(O)C(F)(F)F.O=C(c1ccccn1)N1CCC2(CC1)C(=O)Nc1ccccc12 — lower, -9.696%
- Cc1ccc(C(=O)N2CCC3(CC2)NC(=O)CC3c2ccccc2)cn1.O=C(O)C(F)(F)F (configuration not stated) — higher, 15.96%
- Cc1ccc(C(=O)N2CCC3(CCN3c3ncccn3)C2)cn1.O=C(O)C(F)(F)F (configuration not stated) — higher, 98.39%
- O=C(O)C(F)(F)F.O=C(c1ccccc1)N1CCC2(CCCN2c2ncccn2)CC1 — higher, 93.81%
- O=C(O)C(F)(F)F.O=C(c1ccc2ccccc2n1)N1CCC2(CCN2c2ncccn2)C1 (configuration not stated) — higher, 82.49%
- CCCc1nnsc1C(=O)N1CCN(CC(O)C2CC2)CC1.Cl (configuration not stated) — lower, -6.099%
- O=C(c1ccc2sccc2c1)N1CCC(C(=O)O)(n2cccn2)CC1 — lower, -6.348%
- COc1ccccc1-c1ncc(CN2CCCC[C@H](N(C)C)C2)s1 — lower, -5.387%
- Cc1cc(F)c(S(=O)(=O)N(C)CCn2cccn2)cc1F — lower, -6.407%
- O=C(O)C(F)(F)F.O=C(c1cccc(O)c1)N1CCC2(CCN2c2ncccn2)C1 (configuration not stated) — higher, 103.8%
- CCN(CC)CCNC(=O)c1cc(C(C)C)nc(N2CCCC2)n1 — higher, 3.007%
- Cc1csc(C(Cc2ccsc2)NC(=O)C2CCN(S(C)(=O)=O)CC2)n1 (configuration not stated) — higher, 94.26%
- CCC(NC(=O)C1CCN(S(C)(=O)=O)CC1)c1ccc(OC)c(C)c1 (configuration not stated) — higher, -3.123%
- CCC(NC(=O)C1CCN(S(C)(=O)=O)CC1)c1ccc(OC)c(OC)c1 (configuration not stated) — lower, -10.24%
- CS(=O)(=O)N1CCC(C(=O)NC(Cc2ccsc2)c2cccnc2)CC1 (configuration not stated) — higher, 127.1%
- CS(=O)(=O)N1CCC(C(=O)NC(Cc2ccsc2)c2ccccn2)CC1 (configuration not stated) — lower, -12.55%
- CCC(NC(=O)NC1CCN(S(C)(=O)=O)CC1)c1cccs1 (configuration not stated) — higher, 5.409%
- COCCn1cc(C(=O)N2CCCC2c2cccc(C)c2)ccc1=O (configuration not stated) — higher, 1.918%
- CC(NC(N)=O)C(=O)Nc1ccc(OCc2cccc(F)c2)c(F)c1 (configuration not stated) — lower, -7.991%
- CC[C@@H](C)[C@@H](N)C(=O)Nc1cccc(-c2cnc(NCCO)nc2)c1 — higher, 122.5%
- CCn1nnnc1-c1cccc(NC(N)=O)c1 — higher, 11.47%
- CC[C@@H](C)[C@@H](N)C(=O)Nc1cccc(-c2cnc(N(C)C)nc2)c1 — higher, 111.5%
- CCC(CC)C(O)CNC(=O)Nc1cccc(-c2nccn2C)c1 (configuration not stated) — higher, 17.02%
- CC[C@@H](C)[C@@H](N)C(=O)Nc1cccc(-c2cnc(N(C)CCO)nc2)c1 — higher, 118.1%
- CC[C@@H](C)[C@@H](N)C(=O)Nc1cccc(-c2cnc(N)nc2)c1 — higher, 118.7%
- CCC(C)NS(=O)(=O)Cc1cccc(NC(=O)C(C)C)c1 (configuration not stated) — lower, -6.422%
- CN(C)c1ncc(NC(=O)c2cccc(Nc3cnn(C)c3)c2)cn1 — higher, -2.232%
- CN(C)c1ncc(-c2c(-c3ccccc3)ncn2C(CO)C(=O)O)cn1 (configuration not stated) — lower, -11.25%
- CCC(Nc1cccc(OC)c1)C(=O)N(CCO)Cc1nccs1 (configuration not stated) — lower, -9.396%
- O=C(NCCc1nnc2n1CCCCC2)N1CCC2(CCCC2)CC1 — lower, -8.228%
- O=C(CN1CCN(c2ccnc3c(F)ccc(F)c23)CC1)N1CCCC1 — lower, -6.623%
- Cc1ccc(C)c(OC(C)C(=O)Nc2cccnc2)c1 (configuration not stated) — lower, -35.64%
- CCc1nnc2n1CCN(CC(=O)Nc1sccc1C#N)C2 — higher, 8.043%
- CCc1nnc2n1CCN(CCC(=O)Nc1cc(C)on1)C2 — lower, -8.821%
- CC(C)c1nnc2n1CCN(CC(=O)Nc1nncs1)C2 — higher, 3.103%
- CC(C)c1nnc2n1CCN(CC(=O)Nc1sccc1C#N)C2 — higher, -2.717%
- CC(C)c1nnc2n1CCN(CCC(=O)Nc1sccc1C#N)C2 — higher, 103.7%
- CCc1nnc2n1CCN(CCC(=O)Nc1sccc1C#N)C2 — higher, 88.78%
- CCc1c(C)sc2ncnc(N3C[C@H](O)[C@@H](N4CCCC4)C3)c12 — higher, 10.47%
- O=C(NCCn1nc2ccccn2c1=O)c1cc(C2CC2)[nH]n1 — higher, 7.505%
- Cl.O=C(NCCn1nc(C2CCNC2)c2cccnc21)c1ccccn1 (configuration not stated) — higher, 108.3%
- Cl.O=C(NCCn1nc(C2CCNC2)c2cccnc21)c1ccccc1 (configuration not stated) — higher, 112%
- O=C(NCc1cnn2cccnc12)c1cccc(CC2CCNCC2)c1 — higher, 4.069%
- O=C(NCCN1CCNCC1)c1nc2ccccc2c(=O)[nH]1 — higher, -2.833%
- O=C(NCCCc1nnc2ccccn12)c1ccccc1C1CCNC1 (configuration not stated) — higher, 3.583%
- Cc1nc(C)n(CC2CCCCN2CC(=O)N(C)Cc2ccco2)n1 (configuration not stated) — lower, -3.611%
- CCN(C(=O)NCc1ncc(C)c(OC)c1C)C(C)c1cccnc1 (configuration not stated) — lower, -16.66%
- O=C(c1cc(C2CC2)nc2onc(-c3ccccc3)c12)N1CC[C@H](O)C1 — higher, 6.458%
- O=C(c1cc(C2CC2)nc2onc(-c3ccccc3)c12)N1CCOCC1 — higher, 3.139%
- CC(C)CNC(=O)c1cc(C2CC2)nc2onc(C3CCNCC3)c12 — higher, 97.28%
- O=C(NC1CC1)c1cc(C2CC2)nc2onc(C3CCNCC3)c12 — higher, 97.57%
- O=C(c1cc(-c2ccccc2)nc2onc(C3CC3)c12)N1CC[C@H](O)C1 — higher, -0.1163%
- CC(C)CNc1nc2c(cc1C(=O)NCC1CC1)CCNCC2 — higher, 3.893%
- FC(F)(F)CCc1ccnc(N2CCN(Cc3ccncc3)CC2)n1 — higher, -2.758%
- CCO[C@H]1CO[C@@]2(CCCN(S(=O)(=O)c3ccccc3)C2)C1 — lower, -23.06%
- COCC(=O)N1CC[C@]2(O)CCN(Cc3cccnc3OC)C[C@@H]2C1 — higher, 17.33%
- O=C(CCc1ccsc1)N1CCC(Cc2ccc(CO)cc2)C1 (configuration not stated) — lower, -8.756%
- COCC(=O)N1CC[C@]2(O)CCN(C(=O)CCc3ccsc3)C[C@@H]2C1 — higher, 120%
- COCc1nc(C(=O)N2CCN(Cc3ccsc3)CC2)cs1 — lower, -16.22%
- COCC(=O)N1CC[C@]2(O)CCN(Cc3ccsc3)C[C@@H]2C1 — higher, 113.5%
- COCC(=O)N1CCN(C(=O)CCc2ccsc2)CC1 — lower, -13.91%
- Cn1cnc2c1CCN(Cc1nc(COc3ccc(F)cc3)no1)C2 — higher, 1.894%
- Cc1cccc(N2CCN(CCC(=O)NCc3nnc[nH]3)CC2)c1 — higher, -0.9949%
- CC(C)N1CCC(N2CCCC(C(=O)NCC3(C)COC3)C2)CC1 (configuration not stated) — lower, -5.464%
- Cn1nccc1-c1cnc2n1CCC21CCN(C(=O)C2(C)CC2)CC1 — higher, 98.02%
- Cn1cc(-c2cnc3n2CCC32CCN(S(C)(=O)=O)CC2)cn1 — higher, 7.243%
- COc1ccc(-c2cnc3n2CCNC32CCN(S(C)(=O)=O)CC2)cc1 — lower, -5.963%
- Cn1nccc1-c1cnc2n1CCNC21CCN(C(=O)C2(C)CC2)CC1 — higher, 92.03%
- CCNC(=O)N1CCC2(CC1)CCn1c(-c3ccccc3)cnc12 — lower, -10.02%
- CS(=O)(=O)N1CCC2(CC1)NCCn1c(-c3ccccc3)cnc12.O=C(O)C(F)(F)F.O=C(O)C(F)(F)F — lower, -8.058%
- O=S(=O)(NCCn1ccc(-c2cccs2)n1)C1CC1 — higher, 1.599%
- COCCOCCNc1cncc(Br)c1 — lower, -4.495%
- CCN(Cc1ccncc1)C1CCCN(C/C=C/c2ccc(F)cc2)C1 (configuration not stated) — higher, 3.422%
- Cc1nc2ccccc2n1Cc1cc(C(=O)N(C)C2CCOCC2)no1 — higher, 169.5%
- Cc1ccc(CNC(=O)c2cc(CN3CCC(O)CC3)on2)s1 — higher, -1.351%
- Cc1nc2ccccc2n1Cc1cc(C(=O)NC2CCOC2)no1 (configuration not stated) — higher, 107.5%
- O=C(c1cc(Cn2cnc3ccccc32)on1)N1CCOCC1 — lower, -10.83%
- O=C(NCC1CCCCO1)c1cc(Cn2cnc3ccccc32)[nH]n1 (configuration not stated) — lower, -5.339%
- Cc1nc2ccccc2n1Cc1cc(C(=O)N(C)C2CCOC2)n[nH]1 (configuration not stated) — higher, 98.82%
- COCC1CCCN(C(=O)c2cc(Cn3ccc4ccccc43)[nH]n2)C1 (configuration not stated) — lower, -4.391%
- Cc1nc2ccccc2n1Cc1cc(C(=O)N2C[C@@H](C)O[C@@H](C)C2)no1 — lower, -14.98%
- C[C@@H]1CN(C(=O)c2cc(Cn3cnc4ccccc43)on2)C[C@H](C)O1 — higher, -0.2425%
- Cc1ccccc1CN1C[C@@H]2CC[C@H](C1)N(CC1CCC1)C2=O — lower, -3.68%
- c1cnnc(N2CCCC2CNc2nc3ccccc3o2)c1 (configuration not stated) — higher, 0.7954%
- Cn1cc(N2CCCC(Nc3ccc4c(c3)CCC(=O)N4)C2=O)cn1 (configuration not stated) — higher, -0.6283%
- CC(NC(=O)NC1CCN(Cc2ccccc2)CC1)c1nncn1C (configuration not stated) — higher, -0.6608%
